In PubChem BioAssay AID2283220 (EPA ToxCast):
Results filed as inconclusive are left out. Activity calls are given as the source filed them. Rule for the calls: active = hit-call score of the fitted dose curve at least 0.9, where 1 is the maximum; inconclusive = response in the unintended direction; inactive = score below 0.9.

These compounds were tested against human Serum/Glucocorticoid Regulated Kinase 1 (SGK1), SGK1 (gene 6446) (UniProt O00141) (assay: NVS_ENZ_hSGK1: NovaScreen (NVS) Enzymatic Assay for human Serum/Glucocorticoid Regulated Kinase 1 (SGK1)).
Chain of human Serum/Glucocorticoid Regulated Kinase 1 (SGK1), SGK1 (gene 6446) (O00141 whole entry, looked up): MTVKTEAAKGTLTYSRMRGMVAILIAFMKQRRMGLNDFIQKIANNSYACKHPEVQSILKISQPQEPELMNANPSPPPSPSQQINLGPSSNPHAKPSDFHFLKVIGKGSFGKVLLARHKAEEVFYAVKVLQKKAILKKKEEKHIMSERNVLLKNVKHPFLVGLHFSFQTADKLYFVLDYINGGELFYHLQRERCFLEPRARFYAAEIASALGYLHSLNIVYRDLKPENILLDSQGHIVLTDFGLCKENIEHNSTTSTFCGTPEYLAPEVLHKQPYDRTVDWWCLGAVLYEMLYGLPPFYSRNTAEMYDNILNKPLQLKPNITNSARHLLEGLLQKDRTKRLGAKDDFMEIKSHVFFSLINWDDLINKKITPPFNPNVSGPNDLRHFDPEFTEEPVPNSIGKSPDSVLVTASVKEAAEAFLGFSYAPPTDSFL
Description: NVS_ENZ_hSGK1 is a biochemical, single-readout assay that uses extracted gene-proteins in a cell-free assay. Measurements were taken 1 hour after chemical dosing in a 96-well plate.NVS_ENZ_hSGK1 is one of one assay component(s) measured or calculated from the NVS_ENZ_hSGK1 assay. It is designed to make measurements of enzyme activity, a form of enzyme reporter, as detected with fluorescence intensity signals by Fluorescence and electrophoretic mobility shift technology.Data from the assay component NVS_ENZ_hSGK1 was analyzed into 1 assay endpoint. This assay endpoint, NVS_ENZ_hSGK1, was analyzed in the positive analysis fitting direction relative to DMSO as the negative control and baseline of activity. Using a type of enzyme reporter, loss-of-signal activity can be used to understand changes in the enzymatic activity as they relate to the gene SGK1. Furthermore, this assay endpoint can be referred to as a primary readout, because this assay has produced […] where this one serves a enzymatic activity function. To generalize the intended target to other relatable targets, this assay endpoint is annotated to the kinase intended target family, where the subfamily is serine/threonine kinase.
Binding assays used specific radioligands (tritiated, iodinated) with non-radioactive competitive displacement ligands in agonist or antagonist protocols (as indicated) and various reference compounds and inhibitors to titrate specific binding to receptors and transporters. Most enzyme assays (CYPs, kinases, phosphatases, proteases, HDACs) used recombinant protein and specific substrates (fluorescence mostly, some colorimetric and radioactive) and inhibitors, followed by a biochemical separation of substrate and product. All assays for the biochemical HTS were initially run in duplicate at a single concentration (10 uM for CYP450 assays and 25 uM for all others). Assay-chemical combinations meeting a pre-defined threshold (e.g., 30% inhibition and other criteria defined below) were then run in singleton concentration-response format with maximum concentration of 20 uM for CYPs and 50 uM for all others. Each assay was run with positive and negative controls, and concurrent controls on every plate. The follow-up (secondary) screen tested active chemical-pairs in concentration series, as well as a few additional assays not tested in the primary screen, some selected negative inactives, and several cases re-run in the concentration series for confirmatory purposes.

SMILES	outcome	AC50
CCCC(=NOCC)C1=C(O)CC(CC(C)SCC)CC1=O (centres undefined)	inactive	
COP(=S)(OC)Oc1ccc([N+](=O)[O-])cc1	inactive	
CCNc1nc(Cl)nc(NCC)n1	inactive	
COC(=O)c1ccccc1S(=O)(=O)NC(=O)N(C)c1nc(C)nc(OC)n1	inactive	
S=C1NCCN1	inactive	
CNC(=S)S	inactive	
Nc1c(Cl)cc([N+](=O)[O-])cc1Cl	inactive	
OC(c1ccc(Cl)cc1)(c1ccc(Cl)cc1)C(Cl)(Cl)Cl	inactive	
N#Cc1c(Cl)c(Cl)c(Cl)c(C#N)c1Cl		19.8 µM (active)
CC(C)OC(=O)Nc1cccc(Cl)c1	inactive	
O=S(=O)(O)C(F)(F)C(F)(F)C(F)(F)C(F)(F)C(F)(F)C(F)(F)C(F)(F)C(F)(F)F		26.2 µM (active)
O=C(O)COc1ccc(Cl)cc1Cl	inactive	
CC(Oc1cccc(Cl)c1)C(=O)O (centres undefined)	inactive	
O=C(O)C(F)(F)C(F)(F)C(F)(F)C(F)(F)C(F)(F)C(F)(F)C(F)(F)F	inactive	
